The text below walks through data of PubChem BioAssay AID1259417 (TB Discovery Research, Infectious Disease Research Institute, 2018).

Usually inhibition stands for the change of the read-out against control, counted positive when it falls.

Among all 1,100 compounds or so, about 760 (69%) were called active. The rule behind the calls is not given here. The set was probably picked from earlier hits. The list shows a part of the results.

A short description of this assay: M. tuberculosis growth inhibition, HTS (AID 1259417).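 Note: bacteria grown with compound for 5 days at 37 °C.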 The note with it: stronger effect = higher value, concentration not given here.
Where [1] appears, read: M. tuberculosis DsRed fluorescence growth inhibition.
Setting [2] is: M. tuberculosis growth inhibition.

In the case of `Cc1nn(Cc2ccccc2Cl)c2sc(C(=O)NCc3ccc4c(c3)OCO4)cc12`, the inhibition by setting is: under setting [1], -3.53% (inactive); under setting [2], -15.9%.

Regarding `Cc1ccc(CSCC(=O)Nc2ccc(Cl)c(Cl)c2)cc1`, the inhibition is, setting by setting: under setting [1], 2.65% (inactive); under setting [2], 11.4%.

With `Cc1ccc2sc(NNC(=O)c3cc4ccccc4oc3=O)nc2c1C`, the inhibition under setting [1] was 3.35% (active) and the inhibition under setting [2] turned out to be 33.4%.

Turning to `O=C(Nc1ccc(Cl)c(C(F)(F)F)c1)c1csc2c1CCCC2`, the inhibition runs as follows: under setting [1], 1.18% (inactive); under setting [2], -27.8%.

Regarding `Cc1ccc(NC(=O)c2ccc(OCC(=O)OC3CCCCC3)cc2)cc1`, the inhibition by setting is: under setting [1], 53.4% (active); under setting [2], 78.1%.

For `CCOC(=O)COc1cccc(C=C2Oc3cc(OC)ccc3C2=O)c1`, the inhibition under setting [1] was 31.7% (active) and the inhibition under setting [2] stood at 54%.

Consider `COC(=O)COc1ccc(NC(=O)c2ccccc2F)cc1`, for which the inhibition is 77.8% (active) under setting [1] and 78.9% under setting [2].

On to `CCC(=O)Oc1ccc(C(=O)Nc2cc3oc4ccccc4c3cc2OC)cc1`, for which the inhibition runs as follows: under setting [1], 12% (inactive); under setting [2], 10.7%.

Consider `COc1ccc(-c2cc(C(=O)NN=CC=Cc3ccccc3OC)[nH]n2)cc1`, for which the inhibition is 9.99% (active) under setting [1] and 65% under setting [2].

In the case of `Cc1ccc(-c2nnc(NC(=O)c3ccc(Br)s3)o2)c(C)c1`, the inhibition is 83.8% (active) under setting [1] and 75.7% under setting [2].

Turning to `O=C1C(Cl)=C(Nc2ccccc2O)C(=O)N1c1ccccc1`, the inhibition was 96% (active) under setting [1] and 94.9% under setting [2].

With `Cc1cc(C)c2sc(N3CCCC3)nc2c1`, the inhibition runs as follows: under setting [1], 100% (active); under setting [2], 99.8%.

On to `Cc1ccc(C(=O)NCCC2=CCCCC2)cc1I`, for which the inhibition by setting is: under setting [1], 81.3% (active); under setting [2], 52.7%.

Turning to `Cc1cccc(-n2c(N)cc(=O)nc2SCC(=O)Nc2nc(-c3ccccc3)cs2)c1`, the inhibition is, setting by setting: under setting [1], -2.92% (inactive); under setting [2], -16.5%.

With `COc1cc(NC(=O)C(Cl)Cl)c(OC)cc1Cl`, the inhibition reads like this: under setting [1], 7.63% (inactive); under setting [2], 4.68%.

For the compound `O=C(c1ccco1)N(CCCn1ccnc1)c1nc2c(F)cccc2s1`, the inhibition by setting is: under setting [1], 91.1% (active); under setting [2], 97.4%.

With `COc1ccc(-c2nnc(SCC(=O)NCCc3ccccc3)o2)cc1`, the inhibition under setting [1] is 93.3% (active) and the inhibition under setting [2] turned out to be 88.5%.

With `CSc1ncc(C(=O)Nc2cccc(C(F)(F)F)c2)cn1`, the inhibition is 12.9% (inactive) under setting [1] and 15.6% under setting [2].

Consider `CCCc1cc2c(=O)c(-c3ccc4c(c3)OCCCO4)coc2cc1OCC(=O)OCC`, for which the inhibition by setting is: under setting [1], 62.8% (active); under setting [2], 59.1%.

Consider `CO[C@H]1C=CO[C@@]2(C)Oc3c(C)c(O)c4c(O)c(c5c(c4c3C2=O)=NC2(CCN(CC(C)C)CC2)N=5)NC(=O)C(C)=CC=C[C@H](C)[C@H](O)[C@@H](C)[C@@H](O)[C@@H](C)[C@H](OC(C)=O)[C@@H]1C`, for which the inhibition runs as follows: under setting [1], 100% (active); under setting [2], 101%.

Turning to `CCC(=O)N1CCN(c2ccc(Cl)cc2NC(=O)CC23CC4CC(CC(C4)C2)C3)CC1`, the inhibition is, setting by setting: under setting [1], 6.85% (inactive); under setting [2], 6.57%.

Turning to `COc1ccc(-c2nnc(SCC(=O)OC3CCCCC3)o2)cc1OC`, the inhibition under setting [1] was 50.5% (active) and the inhibition under setting [2] turned out to be 80.2%.

`CCOCCOC(=O)COc1ccc2c(-c3ccccc3)cc(=O)oc2c1`: the inhibition by setting is: under setting [1], 64% (active); under setting [2], 89%.

Consider `Cc1ccc([N+](=O)[O-])cc1NC(=O)CN(C(=O)c1ccccc1Cl)C1CCCCC1`, for which the inhibition is, setting by setting: under setting [1], 75.1% (active); under setting [2], 49.8%.

Regarding `Cc1ccc(-c2csc(Nc3ccc(C(=O)O)c(O)c3)n2)cc1`, the inhibition by setting is: under setting [1], 94.8% (active); under setting [2], 94.9%.

For `Cc1ccc(C(=O)NCCSC(C)(C)C)cc1[N+](=O)[O-]`, the inhibition reads like this: under setting [1], -1.92% (inactive); under setting [2], -26.5%.

For `CC(C)C(=O)Nc1nnc(-c2ccc(Br)cc2)o1`, the inhibition under setting [1] is 23.4% (active) and the inhibition under setting [2] is 38.6%.

For `CCOC(=O)C(/C=C(\C#N)C(=O)OCC)=C(/N)N1CCN(c2ccc(Cl)cc2)CC1`, the inhibition was 46% (active) under setting [1] and 46.9% under setting [2].

As for `CC(C)OC(=O)CSc1nnc(-c2ccc(N(C)C)cc2)o1`, the inhibition under setting [1] is 81.3% (active) and the inhibition under setting [2] turned out to be 91.9%.

As for `Cc1ccc(C(=O)Oc2cccc(NC(=O)c3ccccc3)c2)cc1C`, the inhibition was 0.632% (inactive) under setting [1] and 1.38% under setting [2].

As to `CCOC(=O)c1sc(NC(=O)NC2CCCCC2)cc1C`, the inhibition is, setting by setting: under setting [1], 100% (active); under setting [2], 96.2%.

For `CCc1ccc(Oc2coc3cc(OC(C)C(=O)OC)ccc3c2=O)cc1` (centres undefined), the inhibition is, setting by setting: under setting [1], 65.1% (active); under setting [2], 92.2%.

For the compound `CC1=NN(c2nc(-c3ccc(Cl)cc3)cs2)C(=O)C1C` (centres undefined), the inhibition by setting is: under setting [1], 4.11% (inactive); under setting [2], 7.17%.

With `CC(C)(C)c1cc(Cl)ccc1OCCCCn1ccnc1`, the inhibition reads like this: under setting [1], 99.7% (active); under setting [2], 99.7%.

For the compound `O=C(Oc1ccccc1)c1ccc(S(=O)(=O)N2CCCCC2)cc1`, the inhibition by setting is: under setting [1], 12% (active); under setting [2], 46.3%.

For `CC(C(=O)Oc1cccc2cccnc12)N1C(=O)C2C3C=CC(C4CC34)C2C1=O` (centres undefined), the inhibition reads like this: under setting [1], 100% (active); under setting [2], 101%.

For the compound `CCOC(=O)Cn1cc(C=C(C#N)c2nc3ccc(OC)cc3[nH]2)c2ccccc21`, the inhibition reads like this: under setting [1], -3.18% (inactive); under setting [2], 0.813%.

`CC1CCN(c2ccc(NC(=O)c3ccc([N+](=O)[O-])o3)cc2)CC1`: the inhibition was 98.8% (active) under setting [1] and 98.7% under setting [2].

Regarding `COc1cc(NC(=O)c2cc3ccccc3o2)ccc1NC(=O)c1ccccc1Cl`, the inhibition is 2.65% (inactive) under setting [1] and -0.577% under setting [2].

For `Cc1ccc(CN=c2c([N+](=O)[O-])nn(-c3cccc(Cl)c3)n2O)cc1`, the inhibition under setting [1] is 99.8% (active) and the inhibition under setting [2] came to 100%.

Turning to `Nc1ncnc(Sc2nc3ccccc3s2)c1[N+](=O)[O-]`, the inhibition reads like this: under setting [1], 100% (active); under setting [2], 99.4%.

In the case of `COC(=O)CSc1nnc(-c2ccc(OC)c(OC)c2)o1`, the inhibition runs as follows: under setting [1], 79.2% (active); under setting [2], 92.4%.
